# From the supplement of paper PMC3334620
# The full ranking holds about 33,000 sequences; the median of “E-score (-0.5 to 0.5)” is about -0.053, and the highest 2% start at about 0.37. This excerpt belongs to a sample that is enriched for the highest values.
# Biological target: Hap1 (UniProt P0CE41)
# Assay: PBM E-score (8-mer binding enrichment) (E-score (-0.5 to 0.5)); higher = stronger / more preferred TF binding
# Conditions: protein concentration: 200 nM; construct: GST-DNA-binding domain
# Procedure: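 Universal 'all 10-mer' protein binding microarrays (Agilent AMADID 015681) probed with GST-tagged S. cerevisiae TFs (full-length or DBD) made by in vitro transcription/translation (PURExpress), about 100-200 nM. Bound TF was detected with fluorescent anti-GST. Each ungapped 8-mer (which stands for itself and its reverse complement) is scored by the PBM enrichment score (E-score), a modified Wilcoxon-Mann-Whitney statistic from -0.5 to +0.5, computed with the Universal PBM Analysis Suite. Scale: above 0.35 generally sequence-specific binding.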
# UniProt P0CE41, sequence (P0CE41 whole entry): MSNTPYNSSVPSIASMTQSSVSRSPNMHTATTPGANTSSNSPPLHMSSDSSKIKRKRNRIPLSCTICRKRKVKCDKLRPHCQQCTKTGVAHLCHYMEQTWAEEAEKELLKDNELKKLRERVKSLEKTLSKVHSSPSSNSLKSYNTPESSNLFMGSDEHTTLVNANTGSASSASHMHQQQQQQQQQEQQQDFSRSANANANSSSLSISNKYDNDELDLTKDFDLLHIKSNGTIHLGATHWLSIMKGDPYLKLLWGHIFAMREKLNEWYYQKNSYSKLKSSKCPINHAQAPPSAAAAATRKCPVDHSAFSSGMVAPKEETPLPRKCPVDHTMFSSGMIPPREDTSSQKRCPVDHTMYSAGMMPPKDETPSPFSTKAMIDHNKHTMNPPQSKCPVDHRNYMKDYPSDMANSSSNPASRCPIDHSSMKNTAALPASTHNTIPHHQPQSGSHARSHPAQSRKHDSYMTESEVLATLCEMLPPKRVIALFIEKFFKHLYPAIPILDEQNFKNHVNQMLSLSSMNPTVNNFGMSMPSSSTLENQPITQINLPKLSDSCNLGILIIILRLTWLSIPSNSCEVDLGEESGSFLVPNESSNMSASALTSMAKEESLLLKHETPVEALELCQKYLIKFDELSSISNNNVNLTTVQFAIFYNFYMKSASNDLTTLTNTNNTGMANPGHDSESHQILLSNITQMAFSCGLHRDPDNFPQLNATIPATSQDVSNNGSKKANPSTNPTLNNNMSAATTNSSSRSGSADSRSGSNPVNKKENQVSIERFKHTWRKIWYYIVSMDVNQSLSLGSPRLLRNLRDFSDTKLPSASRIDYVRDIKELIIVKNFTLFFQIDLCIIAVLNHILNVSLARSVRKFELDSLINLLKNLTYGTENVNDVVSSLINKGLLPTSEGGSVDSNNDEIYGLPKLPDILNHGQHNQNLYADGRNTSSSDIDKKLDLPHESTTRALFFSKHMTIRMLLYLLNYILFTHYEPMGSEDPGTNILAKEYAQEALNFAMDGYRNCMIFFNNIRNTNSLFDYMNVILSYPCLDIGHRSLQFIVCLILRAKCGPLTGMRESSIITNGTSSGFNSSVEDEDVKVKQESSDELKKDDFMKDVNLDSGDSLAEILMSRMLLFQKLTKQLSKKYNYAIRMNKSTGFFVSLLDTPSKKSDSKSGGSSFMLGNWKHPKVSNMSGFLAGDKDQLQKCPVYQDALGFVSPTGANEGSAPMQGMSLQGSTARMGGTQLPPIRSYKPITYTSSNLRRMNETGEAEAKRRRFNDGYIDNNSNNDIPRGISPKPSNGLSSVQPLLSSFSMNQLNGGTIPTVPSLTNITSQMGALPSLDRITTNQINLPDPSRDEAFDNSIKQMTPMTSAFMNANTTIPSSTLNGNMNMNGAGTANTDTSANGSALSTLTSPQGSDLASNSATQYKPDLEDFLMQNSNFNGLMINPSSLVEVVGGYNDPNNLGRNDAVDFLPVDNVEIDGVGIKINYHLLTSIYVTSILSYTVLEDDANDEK
row,Sequence,PBM E-score
1,ACTAAAGG,-0.181
2,CTCCAGCA,-0.241
3,ATGCCTAA,-0.21
4,CACCGCAC,0.0364
5,GAATTTAC,0.0854
6,GCCGATAA,0.449
7,GCGATAGA,0.223
8,GAGTCCGA,0.35
9,TCTCAAGA,-0.0524
10,CATTCCGA,0.294
11,CGCCGAAC,0.344
12,ACCGGGCA,0.288
13,AGCCGGGG,0.268
14,GCTCGGAA,0.335
15,ACACCTGA,-0.135
16,GGCGGTAA,0.373
17,CGGGCAAA,0.249
18,AAATTCCA,0.0643
19,CCGATGTC,0.295
20,CGATAAGA,0.291
21,AGGGCCGG,0.326
22,CACATCGC,0.0343
23,AGCGGACG,0.297
24,CCGCACCC,0.209
25,TTCGGAAA,0.389

row,Sequence,PBM E-score
1,CCTGCCGA,0.156
2,CCACTTTA,-0.00297
3,CTCCAAAC,-0.124
4,AAATACGA,-0.0883
5,CCCTTAAG,0.13
6,GAGTCCGC,0.249
7,CCGCTGCA,-0.0239
8,GGATCCAC,0.059
9,CGGAGTTA,0.494
10,GAGGAACC,-0.0105
11,CAGGCCGG,0.166
12,CGGAGCGA,0.331
13,AAAATCCG,0.437
14,AACTTTCA,-0.106
15,AGCCGAAA,0.329
16,AATCCGAG,0.338
17,GGGTTATA,0.0789
18,AATCCCGC,0.257
19,AGTCCGGG,0.393
20,CCGGCAAA,0.387
21,GCGAGCAC,-0.187
22,GGTCGGAC,0.342
23,TGGAGAAA,-0.0481
24,TCCGAAGA,0.419
25,ATCGGACG,0.422

row,Sequence,PBM E-score
1,AAAATCCC,0.0176
2,GACTCCGA,0.301
3,CCAATGCA,-0.186
4,ACTCCTAT,-0.141
5,CTCGGACA,0.415
6,AGCATCCG,0.215
7,TGGCAGAA,-0.0128
8,ATGACCGC,0.197
9,GAGAGATC,-0.0834
10,CGACGTAG,-0.0488
11,CAACACCG,0.13
12,AAGCTCCT,-0.0999
13,CCCTCACG,-0.262
14,GTGGCGGA,0.136
15,CGGACCTA,0.425
16,AGTTATCA,-0.0683
17,CATAGCCA,-0.139
18,GAGGGAGC,-0.175
19,ATACTTCC,0.162
20,GGCTGCTA,-0.0615
21,GGGCTTTA,0.132
22,GCCGTTAA,0.346
23,CCGGTCCC,0.323
24,CTCGGAGA,0.407
25,AGTCCGAT,0.432

row,Sequence,PBM E-score
1,AACCCGGT,0.365
2,AGCAATAT,-0.105
3,ACGCCGGA,0.381
4,TGCGAAAA,-0.00129
5,CGAAAAAC,0.169
6,CCTCCGCG,0.198
7,GCTCTAAC,0.0397
8,GCCAGGAA,-0.262
9,ACATCGCA,-0.0398
10,GCCCGGCC,0.329
11,TGGAATAA,-0.128
12,CGCGTGGA,-0.079
13,ACTCCGCC,0.306
14,ATCCGATA,0.453
15,CCGGGCGA,0.376
16,AACTCTGG,-0.202
17,ACGATATA,-0.0495
18,CCTCCTCA,-0.13
19,ATATCGCC,0.414
20,ACGCTTGG,-0.193
21,GAACACGA,-0.0354
22,ACCAAACT,-0.13
